Measured values as given in PubChem BioAssay AID1745857 (National Center for Advancing Translational Sciences (NCATS), 2022).
Among all 120,000 compounds or so, about 370 (0.31%) were called active. Roughly 4% stayed inconclusive and do not appear here. Calls come from the whole dose curve. What follows is part of a selection rich in actives, with near analogues and random picks from the rest. A call without a number means that no potency is given here.

Experiment: Primary qHTS Assay for Foot and Mouth Disease Virus Antivirals against NCGC Sytravon and CBC Compound Libraries: Renilla Luciferase Signal; note: nearly all actives have a fitted effect of over 55% in size
Details: FMDV replicon cells; series mostly up to 57.5 µM
Potency is the fitted concentration of half-maximal effect.

Q: Which Potency does the source give for `O=C(NCC1CC1)c1cc(-c2ccncc2)nc2ccccc12` here?
A: inactive

Q: With `COc1ccc(-c2csc3c2NC(=O)CC3c2ccc(OCC(N)=O)c(OC)c2)cc1` (stereo unspecified) as the molecule, how does the Potency read?
A: 2.82 µM (active)

Q: With `Cc1ccnc(NC(=O)CCc2ncc(-c3ccc(F)cc3F)o2)c1` as the molecule, how does the Potency read?
A: inactive

Q: Which Potency does the source give for `CC(C)Oc1ccc(C(O)(CC[N+](C)(C)C)C2CCCCC2)cc1` (stereo unspecified) here?
A: inactive

Q: Which Potency does the source give for `Cc1ccc(C)c(NC(NC(=O)c2cccc(Cl)c2)C(Cl)(Cl)Cl)c1` (stereo unspecified) here?
A: inactive

Q: With `CC(Sc1ccc2c(c1)OCCCO2)C(=O)O` (stereo unspecified) as the molecule, how does the Potency read?
A: inactive

Q: Which Potency does the source give for `Cc1ccc2c(Cn3nnc(-c4ccc(F)cc4)n3)cc(=O)oc2c1` here?
A: inactive

Q: Which Potency does the source give for `CCCCNC(=O)c1cccc(N)c1` here?
A: inactive

Q: Which Potency does the source give for `CC(=O)Oc1ccc2c(C)c(-c3ccccc3)c(=O)oc2c1` here?
A: inactive

Q: With `O=C(NCCc1ccc(F)cc1)c1[nH]c2ccccc2c1Cl` as the molecule, how does the Potency read?
A: inactive

Q: With `COc1ccc(/C=C/c2nc3ccccc3o2)cc1OCC(C)C` as the molecule, how does the Potency read?
A: inactive

Q: For `FC(F)(F)c1ccccc1C(c1ccccc1)N1CCCNCC1` (stereo unspecified), which Potency is on record?
A: inactive

Q: With `O=C(CN1CCCC(C(F)(F)F)C1)Nc1cccc2ncccc12` (stereo unspecified) as the molecule, how does the Potency read?
A: inactive

Q: Which Potency does the source give for `Nc1nccnc1C(=O)NCc1ccnc(Oc2ccccc2)c1` here?
A: 31.6 µM (active)

Q: With `Cc1ncsc1C(=O)NCc1ccc(N2CCCCCC2)nc1` as the molecule, how does the Potency read?
A: 12.6 µM (active)

Q: Which Potency does the source give for `COc1ccc(NC(=O)c2cccc(-n3cccc3)c2)c(OC)c1` here?
A: inactive

Q: For `O=C1c2ccccc2NC(c2cnc3ccccc3n2)N1c1ccc(F)cc1` (stereo unspecified), which Potency is on record?
A: inactive

Q: With `O=C(Cc1ccc(F)cc1)Nc1c(NC2CCCCC2)c2ccccc2oc1=O` as the molecule, how does the Potency read?
A: inactive

Q: Which Potency does the source give for `Oc1c(Cl)cc(Cl)c(Cl)c1Cc1c(O)c(Cl)cc(Cl)c1Cl` here?
A: 10 µM (active)

Q: Which Potency does the source give for `Cn1c(=O)c2nc(SCC(=O)NCc3ccc(Cl)cc3)n(C)c2n(C)c1=O` here?
A: inactive

Q: With `O=C(OCc1cccnc1)c1nn(Cc2ccccc2)c(=O)c2ccccc12` as the molecule, how does the Potency read?
A: inactive

Q: Which Potency does the source give for `O=C(NCc1cccnc1)C(=O)NCC(c1cccnc1)N1CCN(c2ccccc2)CC1` (stereo unspecified) here?
A: inactive

Q: Which Potency does the source give for `CN1CC[C@H](c2c(O)cc(O)c3c(=O)cc(-c4ccccc4Cl)oc23)[C@H](O)C1` here?
A: 1 µM (active)

Q: Which Potency does the source give for `CN(C(N)=NC(=O)/C=C/c1ccccc1)C(C#Cc1ccccc1)Cc1ccccc1` (stereo unspecified) here?
A: inactive

Q: With `CNC/C=C/COc1ccc(C)c(C)c1` as the molecule, how does the Potency read?
A: inactive

Q: For `O=C(COc1ccccc1)NCc1ccc2c(c1)CCN2C(=O)c1ccc(F)cc1`, which Potency is on record?
A: inactive

Q: Which Potency does the source give for `O=C(CSc1ccc2c(c1)OCCCO2)NC(c1ccccc1)c1cccs1` (stereo unspecified) here?
A: inactive

Q: With `Cc1sc2nc(SCc3ccc(Cl)cc3)n(CCCN3CCOCC3)c(=O)c2c1C` as the molecule, how does the Potency read?
A: inactive

Q: For `N#Cc1ccccc1COC(=O)c1ccccc1NCCO`, which Potency is on record?
A: inactive

Q: For `O=C(Nc1cccc(-c2nc3cc(Cl)ccc3o2)c1)c1ccccc1`, which Potency is on record?
A: inactive

Q: With `Nc1nccnc1C(=O)NCCc1ccc(F)cc1` as the molecule, how does the Potency read?
A: inactive

Q: With `COC(=O)CN1CCCC1c1ccsc1` (stereo unspecified) as the molecule, how does the Potency read?
A: inactive

Q: Which Potency does the source give for `COC(=O)Cc1csc(NC(=O)Cc2c(C)c3ccc(OC)cc3oc2=O)n1` here?
A: inactive

Q: For `COc1ccc(-c2c(C)oc3cc(OC)ccc3c2=O)cc1`, which Potency is on record?
A: inactive

Q: For `COC(=O)c1ccc(C(=O)NCc2ccccc2C)cc1`, which Potency is on record?
A: inactive

Q: For `Fc1cccc(-c2nc(COc3ccc4ccc(C(F)(F)F)nc4c3)co2)c1`, which Potency is on record?
A: inactive

Q: For `Cc1cnc(NC(=O)CNC(=O)c2ccoc2)s1`, which Potency is on record?
A: inactive

Q: With `CC(C)(C)c1ccc2c(c1)OCCOCCOCCOc1ccc(C(C)(C)C)cc1OCCOCCOCCO2` as the molecule, how does the Potency read?
A: 25.1 µM (active)

Q: With `Cc1sc2nc(CN3CCOCC3)nc(N(C)CC(=O)Nc3ccc(F)cc3)c2c1C` as the molecule, how does the Potency read?
A: inactive

Q: With `N#Cc1cn(C2CC2)c(=O)n(Cc2coc(-c3cccc(Cl)c3)n2)c1=O` as the molecule, how does the Potency read?
A: inactive

Q: With `COC(=O)COc1ccc2c(C)c(CC(=O)OC)c(=O)oc2c1C` as the molecule, how does the Potency read?
A: inactive

Q: Which Potency does the source give for `C=C(C)CN1CCN(c2oc(C3CC3)nc2C#N)CC1` here?
A: inactive

Q: With `NCCOc1ccc(C(F)(F)F)cc1` as the molecule, how does the Potency read?
A: inactive

Q: With `C=C(C)CN1CCN(CCO)CC1` as the molecule, how does the Potency read?
A: inactive

Q: Which Potency does the source give for `C#CCN([C@H](C(=O)OC)C(C)CC)S(=O)(=O)c1ccccc1Br` (stereo partly specified) here?
A: inactive

Q: With `Cc1noc(C)c1S(=O)(=O)N(C)CC(=O)Nc1ccc(C(C)(C)C)cc1` as the molecule, how does the Potency read?
A: inactive

Q: With `COc1ccc(C(=O)/C(=C/c2ccncc2)c2nc3ccccc3o2)cc1OC` as the molecule, how does the Potency read?
A: 15.8 µM (active)

Q: With `CCOC(=O)c1ccc(Oc2coc3cc(OC)ccc3c2=O)cc1` as the molecule, how does the Potency read?
A: inactive

Q: Which Potency does the source give for `Cc1c(-c2ccccc2)oc2c(C(=O)OCC(=O)C(C)(C)C)cccc2c1=O` here?
A: inactive

Q: With `Cc1ccc(CNC(=O)c2scnc2C)cn1` as the molecule, how does the Potency read?
A: inactive

Q: Which Potency does the source give for `Cc1cccc(NC(=O)CN2CCCN(c3ncc(C(F)(F)F)cc3Cl)CC2)c1` here?
A: inactive

Q: With `CCC(C)NC(=O)COc1ccc2c(C)cc(=O)oc2c1` (stereo unspecified) as the molecule, how does the Potency read?
A: inactive

Q: For `O=C(Cc1ccccc1Cl)N1CCN(c2ncnc3nc[nH]c23)CC1`, which Potency is on record?
A: inactive

Q: For `COc1ccc(-c2c(C)c3ccc(O)c(C)c3oc2=O)cc1`, which Potency is on record?
A: inactive

Q: Which Potency does the source give for `COC(=O)c1[nH]c2ccc(F)cc2c1NC(=O)CCN1CCC(C)CC1` here?
A: inactive

Q: With `COc1ccc(Nc2nc(-c3ccc(NC(C)=O)cc3)cs2)cc1` as the molecule, how does the Potency read?
A: inactive

Q: With `Fc1cc(CSc2nncn2C2CC2)c2ncccc2c1` as the molecule, how does the Potency read?
A: inactive

Q: Which Potency does the source give for `CC(C)OCc1ccccc1CNC(=O)c1nccnc1N` here?
A: inactive

Q: For `COCCCn1c(C)cc(C(=O)CSc2ncnc3ccccc23)c1C`, which Potency is on record?
A: 1.41 µM (active)

Q: For `CCOCCCNc1oc(-c2ccc(S(=O)(=O)N(C)C)cc2)nc1C#N`, which Potency is on record?
A: inactive

Q: Which Potency does the source give for `CC(NCc1cccs1)C12CC3CC(CC(C3)C1)C2` (stereo unspecified) here?
A: inactive

Q: Which Potency does the source give for `CC(CC(=O)Nc1ccc(O)cc1)(C(=O)O)c1ccccc1` (stereo unspecified) here?
A: inactive

Q: For `Cc1ccc(S(C)(=O)=O)cc1NCc1ccccc1F`, which Potency is on record?
A: inactive

Q: With `CCCn1nc(C(=O)Nc2ncc(Cc3ccc(F)cc3)s2)ccc1=O` as the molecule, how does the Potency read?
A: 25.1 µM (active)

Q: Which Potency does the source give for `CC1CCN(S(=O)(=O)c2ccc3oc(=O)ccc3c2)CC1` here?
A: inactive

Q: With `Cc1nc2cc(NC(C(=O)Nc3ccc(F)cc3)c3ccccc3)ccc2o1` (stereo unspecified) as the molecule, how does the Potency read?
A: inactive

Q: For `Cc1ccc(-c2noc(Cn3cnc(C#N)n3)n2)cc1F`, which Potency is on record?
A: inactive

Q: With `Cc1ccc(CC(=O)NCc2ccc(COC(C)C)cc2)cc1` as the molecule, how does the Potency read?
A: inactive

Q: Which Potency does the source give for `CCOC(=O)c1cnc(Nc2ccccc2)c2ccccc12` here?
A: inactive

Q: With `CCOc1ccc(NC(C)=O)cc1S(=O)(=O)Nc1ccccc1-c1nnc2n1CCCCC2` as the molecule, how does the Potency read?
A: inactive

Q: For `O=C(OC1CCCCC1=O)c1ccc(Cl)c(Cl)c1` (stereo unspecified), which Potency is on record?
A: inactive

Q: Which Potency does the source give for `CCOc1ccccc1NC(=O)N1CCC2(CC1)c1cccn1-c1ccc(C)cc1N2CC` here?
A: inactive

Q: With `Cn1nc(CC(=O)Nc2cccc(Cl)c2)c2ccccc2c1=O` as the molecule, how does the Potency read?
A: 7.94 µM (active)

Q: With `CCN(C(=O)Cn1c(CN2CCOCC2)nc2ccccc21)c1ccccc1` as the molecule, how does the Potency read?
A: inactive

Q: For `CCNc1c(NS(=O)(=O)c2ccc3c(c2)oc(=O)n3C)c(=O)oc2ccccc12`, which Potency is on record?
A: inactive

Q: With `COc1ccc(Nc2nc3ccccc3nc2NS(=O)(=O)c2ccc(OC)cc2)cc1` as the molecule, how does the Potency read?
A: inactive
